# Sa RN4220 lethal: S. aureus RN4220 growth inhibition. inhibition, % (concentration not given with the values). AID 1259311. OD600, 16 h. 0.33% of 330,000 active; in the data active means inhibition above about 85%;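 further: plate controls were untreated cells for no effect and reference antibiotic for full effect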
# Sa ugtP lethal: compounds lethal to S. aureus RN4220 ugtP deletion mutant; OD600 growth, 16 h; growth inhibition, % (test concentration not listed); 0.54% of 330,000 active; AID 1259309; in the data active means growth inhibition above about 68%;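 further: plate controls were untreated wells for no effect and antibiotic for full effect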
# PriA SSB inh: K. pneumoniae PriA-SSBct interaction inhibition; AlphaScreen SSBct-PriA binding, biotinylated peptide; inhibition, % at 33 µM; 0.6% of 430,000 active; AID 1272365; in the data active means inhibition mostly above about 37%, no sharp cut-off; inactive means mostly below about 20%;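 further: plate controls were negative control peptide for no effect and reference peptide for full effect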
# CCHF vOTU inh: CCHFV vOTU protease inhibition; inhibition, % at 11.5 µM; Pep-AMC fluorescence; AID 651958; 0.55% of 370,000 active; in the data active means inhibition above about 30%; further: 0% = vehicle wells with enzyme and 100% = no enzyme wells
# Mtb hypoxia inh: reduces hypoxia-regulated biosensor signal in M. tuberculosis. M. tuberculosis hypoxia-regulated fluorescent reporter, fluorescence. fluorescence inhibition, % (no concentration beside the values). 0.1% of 300,000 active. AID 1159583; in the data active means fluorescence inhibition mostly above about 23%, no sharp cut-off; inactive means mostly below about 17%
# Starred values were filed as active, the others as inactive; x = not tested or not shown; + = active, no number; ! = repeats disagree. An excerpt weighted towards active compounds, which were near 1.4% of everything screened.
SMILES,Sa RN4220 lethal,Sa ugtP lethal,PriA SSB inh,CCHF vOTU inh,Mtb hypoxia inh
CCC(C)Nc1nc(-c2c[nH]c3ccccc23)cs1 (centres undefined),x,x,37,1,x
Cn1cccc1C(=O)Nc1nc(-c2ccccn2)cs1,8,3,85*,9,16
CCOc1cccc2cc(C(=O)NCCCn3nc(-c4ccco4)ccc3=O)c(=O)oc12,x,x,-14,x,x
Nc1nc2ccc([N+](=O)[O-])c(N)c2s1,-3,-8,55*,6,2
O=C(O)c1ccc(-c2sc(Nc3ccccc3)n[n+]2-c2ccc(F)cc2)cc1,-14,2,-1,x,8
CCCCCCCC(=O)N/N=C/c1ccc(Sc2cccc3cccnc23)o1,x,x,+,x,x
O=C(NCc1ccc2c(c1)OCO2)c1ccc(=O)n(Cc2cccc(F)c2)n1,x,x,5,x,x
COc1ccc(-c2cnc(SCC(=O)Nc3ccccc3)n2-c2ccccc2C)cc1,x,x,44*,x,x
CCCN(CCC)S(=O)(=O)c1ccc(C(=O)OCc2nc3ccccc3s2)cc1,x,x,-5,x,x
CCN(CC)S(=O)(=O)c1ccc(C(=O)Nc2nc3c(s2)COc2ccccc2-3)cc1,x,x,-6,x,x
Fc1ccc(CSc2nnc(-c3ccccn3)o2)cc1,4,6,-11,-7,39*
CC(=O)c1ccc(N2CCN(C(=O)CCn3cnc4c([nH]c5ccc(C)cc54)c3=O)CC2)cc1,x,x,-3,x,x
CN(C)CCCN(C(=O)c1cc(-c2cccs2)nc2ccccc12)c1nc2ccc(F)cc2s1,15,-50,41*,-4,18
C[n+]1c2n(c3ccccc31)N=C(c1ccc(-c3ccccc3)cc1)CS2,100*,101*,6,4,6
COc1ccc(CCNC(=O)C(=O)Nc2ccc(F)c(Cl)c2)cc1OC,x,x,-2,x,x
CCOc1cc(C2CC(=O)NC(SCC(=O)Nc3cccc(C)c3C)=C2C#N)ccc1O (centres undefined),x,x,-2,x,x
Cc1ccc(S(=O)(=O)N2[C@@H](c3ccc(Cl)cc3)C(C(=O)O)=CC[C@H]2c2ccc(C(C)C)cc2)cc1,25,57,7,27,10
CCONC(=O)Nc1ccccc1C,x,x,-1,x,x
Cc1cc(C)cc(NC(=S)Nc2ccc(Cl)c(Cl)c2)c1,100*,101*,-11,-17,13
Oc1ccc(CSc2ncccn2)c2cccnc12,x,x,76*,x,x
COc1ccc(NCc2ccc(OC)c(Cn3ccnc3)c2)c(OC)c1,1,-2,73*,14,5
O=C1c2cccc(O)c2C(=O)c2c(O)cc(CO)cc21,x,x,6,x,x
S=C(NN=Cc1ccccn1)N(Cc1ccccn1)Cc1ccccn1,x,x,96*,-21,x
O=C(c1ccc(Cl)s1)N1CCC[C@H](S(=O)(=O)c2ccc(F)cc2)C1,x,x,-3,x,x
O=C(Nc1ccc(-n2nncc2-c2ccco2)cc1)c1cccc(F)c1,-5,-16,-1,-5,-8
SMILES,Sa RN4220 lethal,Sa ugtP lethal,PriA SSB inh,CCHF vOTU inh,Mtb hypoxia inh
O=C(O)CCSc1ccc([N+](=O)[O-])cc1[N+](=O)[O-],x,x,-8,-2,x
COc1ccc(CNC(=O)C2CC(c3ccc(OC)cc3)=NO2)cc1 (centres undefined),1,4,-10,-5,-1
C[C@@H]1CCCCO[C@H](CN(C)C(=O)CCC(F)(F)F)[C@@H](C)CN([C@H](C)CO)C(=O)c2cc(NC(=O)c3ccncc3)ccc2O1,x,x,x,17,x
C#CCNC(=O)C1=CC(C2CC2)C(CCCO)C(OCC)O1 (centres undefined),7,-1,x,x,7
O=C(NCc1ccc(F)cc1)c1cnn2ccccc12,1,10,104*,13,2
Cc1cc([C@@H](O)CCNS(=O)(=O)c2ccc(Br)s2)c(C)o1,x,x,-1,x,x
CC1=NN(c2ccc(C)cc2)C(=O)/C1=C/c1ccc(-c2cc([N+](=O)[O-])ccc2O)o1,39,85*,-4,-2,15
CC(C)S(=O)(=O)c1ccc(CC(=O)Nc2cnn(C3CCOCC3)c2)cc1,x,x,4,x,x
CSc1nc2ccc3nc(N)sc3c2s1,x,x,-4,x,x
OCc1ccc(O)c2ncccc12,-19,-4,80*,9,6
Cn1c(=O)c2c(nc(NN=Cc3cccs3)n2C)n(C)c1=O,-1,-3,x,x,0
COc1ccc(SC(CCN2CCC(O)CCC2=O)c2ccccc2)cc1 (centres undefined),12,6,x,x,8
CCCC12CN3CC(C)(CN(C1)C3c1cccs1)C2=O (centres undefined),0,2,-8,-2,1
COc1cc(C(=O)Oc2c(CN3CCOCC3)cc(Cl)c3cccnc23)cc(OC)c1OC,9,5,87*,x,4
c1cncc(-c2nc(NCCCn3ccnc3)c3ccccc3n2)c1,3,6,40*,1,-13
Cc1onc(-c2ccccc2)c1C(=O)Nc1ncc([N+](=O)[O-])s1,80,82*,-9,15,23
COc1ccc(Cl)cc1NC(=O)CSc1nccn1Cc1ccc2c(c1)OCO2,x,x,45*,x,x
O=C(NN=Cc1ccco1)c1cnccn1,1,7,10,x,13
COc1ccc(Cl)cc1S(=O)(=O)Nc1ccc2c(c1)CCC(=O)N2CCC(C)C,x,x,-13,x,x
CN(C)c1ccc(-c2nnc3sc(-c4ccccn4)nn23)cc1,x,x,74*,x,x
CO[C@@]1(NC(=O)CSCC#N)C(=O)N2C(C(=O)O)=C(CSc3nnnn3C)CSC21 (some centres undefined),3,6,x,x,4
Cc1cc(C)nc(N=C(N)Nc2ccc3c(c2)OCCO3)n1,8,9,3,x,14
O=C1CCCN1CCCNCCCn1cnc2c(OCc3ccccc3)ncnc21,x,x,-7,-6,x
CCOC(=O)C1(Cc2ccccc2C)CCCN(C(=O)c2ccoc2)C1 (centres undefined),7,13,41*,-6,10
CC(C)c1nc(-c2ccccn2)cs1,x,x,7,x,x
SMILES,Sa RN4220 lethal,Sa ugtP lethal,PriA SSB inh,CCHF vOTU inh,Mtb hypoxia inh
O=S(=O)(Nc1cccc(-c2nc3cccnc3s2)c1)c1ccc2c(c1)CCCC2,16,93*,-4,-2,9
FC(F)(F)Oc1ccc(NC(=S)Nc2ccc(OC(F)(F)F)cc2)cc1,99*,92*,-4,3,13
CN=c1scc(-c2cc(OC)ccc2OC)n1N=Cc1c(C)[nH]c2ccccc12,-7,-30,45*,x,7
O=C(Nc1nc2c(Cl)cccc2s1)c1ccc([N+](=O)[O-])o1,100*,100*,-3,6,-6
CCOC(=O)c1sc(NC(=O)c2cccnc2)c(C#N)c1C,74,85*,4,-15,1
O=S(=O)(N=C(Sc1ccc(Cl)cc1)c1ccccc1)c1ccccc1,26,92*,5,x,7
Cc1cc(C(=O)CCl)c(C)n1CCc1ccc(Cl)cc1,93*,97*,41*,-1,19
COc1ccc(CCC(=O)NCCn2ccnc2-c2ncccn2)cc1,x,x,96*,x,x

# Assay outcomes: PubChem, several laboratories
